# Measured values published in article PMC7862700, “An all-to-all approach to the identification of sequence-specific readers for epigenetic DNA modifications on cytosine”.
# Legend:
# Test in all cases: DAPPL (digital affinity profiling via proximity ligation, sequencing); 10 mM Tris-HCl pH 7.5, 50 mM NaCl, 1 mM DTT, 4% glycerol, room temperature, 30 min; GST-TFs on glutathione beads, 16-mer random dsDNA library, 0.1% formaldehyde crosslink after washing; high values mean tight binding
# FLI1 = target: T1, FLI1 (Homo sapiens, UniProt Q01543 1-452); settings: protein: recombinant; tags: N-terminal GST; dsDNA, one strand shown
# T1 sequence: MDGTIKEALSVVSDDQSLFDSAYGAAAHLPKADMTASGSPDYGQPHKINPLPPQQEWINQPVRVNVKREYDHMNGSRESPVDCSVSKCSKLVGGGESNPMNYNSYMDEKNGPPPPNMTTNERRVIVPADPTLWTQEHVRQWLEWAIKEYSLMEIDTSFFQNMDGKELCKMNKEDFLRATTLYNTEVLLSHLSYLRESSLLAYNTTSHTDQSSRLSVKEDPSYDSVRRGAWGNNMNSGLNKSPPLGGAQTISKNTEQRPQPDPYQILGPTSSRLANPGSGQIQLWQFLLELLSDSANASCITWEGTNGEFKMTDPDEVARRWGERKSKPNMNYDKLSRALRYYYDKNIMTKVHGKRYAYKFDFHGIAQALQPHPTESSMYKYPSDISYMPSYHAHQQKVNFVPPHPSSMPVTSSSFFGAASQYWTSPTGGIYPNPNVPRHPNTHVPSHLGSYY
# How it was run: (§1)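 Pools were built from human transcription factors expressed in yeast as GST fusions, captured on glutathione beads and DNA-barcoded, along with a tag-only sample. Incubation with 200 nmole of a 16-mer random double-stranded DNA library lasted 30 min at room temperature in Tris/NaCl/DTT/glycerol buffer, and was followed by washing, 0.1% formaldehyde crosslinking, proximity ligation, PCR amplification and Illumina NextSeq500 sequencing. Binding signal is the quotient of each hexamer's read frequency for a factor and its frequency for the tag-only sample.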
# ELK1 = target: T2, ELK1 (Homo sapiens, UniProt P19419 1-428); settings: protein: recombinant; tags: N-terminal GST; dsDNA, one strand shown
# T2 sequence: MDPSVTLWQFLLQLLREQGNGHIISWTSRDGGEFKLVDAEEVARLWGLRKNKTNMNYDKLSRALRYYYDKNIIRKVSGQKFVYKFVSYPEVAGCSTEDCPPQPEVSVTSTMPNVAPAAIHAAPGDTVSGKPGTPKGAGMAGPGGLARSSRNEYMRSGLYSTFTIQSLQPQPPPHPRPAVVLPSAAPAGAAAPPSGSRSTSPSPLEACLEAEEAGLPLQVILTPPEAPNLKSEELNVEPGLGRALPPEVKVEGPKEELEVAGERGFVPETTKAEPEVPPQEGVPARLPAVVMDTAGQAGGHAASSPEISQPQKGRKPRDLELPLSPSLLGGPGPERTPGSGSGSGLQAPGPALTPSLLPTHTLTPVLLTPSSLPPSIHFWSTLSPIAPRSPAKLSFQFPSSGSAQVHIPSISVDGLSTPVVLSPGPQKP
# How it was run: as §1
# GABPA = target: T3, GABPA (Homo sapiens, UniProt Q06546 1-454); settings: protein: recombinant; tags: N-terminal GST; dsDNA, one strand shown
# T3 sequence: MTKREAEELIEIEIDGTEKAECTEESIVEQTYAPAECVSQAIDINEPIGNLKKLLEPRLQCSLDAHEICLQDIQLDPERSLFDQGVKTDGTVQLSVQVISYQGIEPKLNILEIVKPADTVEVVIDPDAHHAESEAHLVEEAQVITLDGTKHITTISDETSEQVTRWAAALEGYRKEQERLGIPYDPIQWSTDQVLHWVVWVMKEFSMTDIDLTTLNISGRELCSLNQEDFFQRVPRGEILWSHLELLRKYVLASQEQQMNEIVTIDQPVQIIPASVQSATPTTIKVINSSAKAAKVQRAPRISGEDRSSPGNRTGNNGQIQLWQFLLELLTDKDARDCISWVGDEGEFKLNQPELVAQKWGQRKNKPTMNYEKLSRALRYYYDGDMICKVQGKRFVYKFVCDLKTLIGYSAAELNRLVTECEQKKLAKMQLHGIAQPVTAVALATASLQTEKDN
# How it was run: as §1
# ERG = target: T4, ERG (Homo sapiens, UniProt P11308 1-479); settings: protein: recombinant; tags: N-terminal GST; dsDNA, one strand shown
# T4 sequence: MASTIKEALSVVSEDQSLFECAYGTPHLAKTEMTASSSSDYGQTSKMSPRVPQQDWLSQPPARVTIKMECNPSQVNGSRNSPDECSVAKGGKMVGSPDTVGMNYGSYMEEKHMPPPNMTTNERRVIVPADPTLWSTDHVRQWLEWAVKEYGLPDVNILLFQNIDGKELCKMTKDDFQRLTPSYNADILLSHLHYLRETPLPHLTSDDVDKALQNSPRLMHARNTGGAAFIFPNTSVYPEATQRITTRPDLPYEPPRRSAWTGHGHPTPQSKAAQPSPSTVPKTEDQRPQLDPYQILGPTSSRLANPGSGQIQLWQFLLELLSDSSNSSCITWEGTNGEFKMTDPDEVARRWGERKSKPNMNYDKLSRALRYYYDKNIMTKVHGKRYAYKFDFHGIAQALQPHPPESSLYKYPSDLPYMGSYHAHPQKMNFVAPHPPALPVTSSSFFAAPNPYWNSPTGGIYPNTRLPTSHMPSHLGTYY
# How it was run: as §1
# ELF1 = ELF1 (Homo sapiens, UniProt P32519 1-619); settings: protein: recombinant; tags: N-terminal GST; dsDNA, one strand shown
# Chain of ELF1 (P32519 whole entry): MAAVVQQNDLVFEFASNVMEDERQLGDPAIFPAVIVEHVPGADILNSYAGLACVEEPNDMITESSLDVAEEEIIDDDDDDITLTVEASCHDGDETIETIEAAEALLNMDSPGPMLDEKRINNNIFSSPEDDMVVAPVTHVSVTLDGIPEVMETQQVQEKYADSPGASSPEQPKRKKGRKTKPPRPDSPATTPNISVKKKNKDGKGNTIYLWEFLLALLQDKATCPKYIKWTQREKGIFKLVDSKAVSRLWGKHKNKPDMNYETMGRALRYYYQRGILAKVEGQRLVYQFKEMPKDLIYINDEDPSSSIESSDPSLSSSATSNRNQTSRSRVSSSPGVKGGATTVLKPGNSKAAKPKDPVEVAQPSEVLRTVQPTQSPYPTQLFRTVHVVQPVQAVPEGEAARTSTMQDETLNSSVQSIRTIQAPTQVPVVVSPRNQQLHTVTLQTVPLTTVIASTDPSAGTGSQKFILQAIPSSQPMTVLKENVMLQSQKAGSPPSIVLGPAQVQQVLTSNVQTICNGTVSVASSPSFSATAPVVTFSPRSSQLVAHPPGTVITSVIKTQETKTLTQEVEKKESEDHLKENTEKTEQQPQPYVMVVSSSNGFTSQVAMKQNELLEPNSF
# How it was run: as §1
# EHF = target: T5, EHF (Homo sapiens, UniProt Q9NZC4 1-300); settings: protein: recombinant; tags: N-terminal GST; dsDNA, one strand shown
# T5 sequence: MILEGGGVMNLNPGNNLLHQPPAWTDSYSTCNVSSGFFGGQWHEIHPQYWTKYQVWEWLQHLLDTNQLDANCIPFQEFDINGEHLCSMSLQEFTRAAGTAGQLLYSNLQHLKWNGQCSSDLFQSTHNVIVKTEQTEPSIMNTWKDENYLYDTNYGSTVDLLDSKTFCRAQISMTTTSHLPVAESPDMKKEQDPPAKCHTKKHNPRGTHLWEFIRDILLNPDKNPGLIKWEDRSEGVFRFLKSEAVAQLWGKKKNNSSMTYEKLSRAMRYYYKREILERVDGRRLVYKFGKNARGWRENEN
# How it was run: as §1
# SPI1 = SPI1 (Homo sapiens, UniProt P17947 1-270); settings: protein: recombinant; tags: N-terminal GST; dsDNA, one strand shown
# How it was run: as §1
# SPIB = SPIB (Homo sapiens, UniProt Q01892 1-262); settings: protein: recombinant; tags: N-terminal GST; dsDNA, one strand shown
# Chain of SPIB (Q01892 whole entry): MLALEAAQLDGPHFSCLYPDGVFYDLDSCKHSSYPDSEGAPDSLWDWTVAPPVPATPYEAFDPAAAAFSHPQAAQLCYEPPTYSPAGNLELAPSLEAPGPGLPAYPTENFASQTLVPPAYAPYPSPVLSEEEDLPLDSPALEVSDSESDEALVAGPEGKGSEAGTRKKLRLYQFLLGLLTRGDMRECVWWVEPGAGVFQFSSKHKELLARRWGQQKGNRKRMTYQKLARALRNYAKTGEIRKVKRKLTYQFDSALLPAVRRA
# How it was run: as §1
# ELK3 = target: T6, ELK3 (Homo sapiens, UniProt P41970 1-407); settings: protein: recombinant; tags: N-terminal GST; dsDNA, one strand shown
# T6 sequence: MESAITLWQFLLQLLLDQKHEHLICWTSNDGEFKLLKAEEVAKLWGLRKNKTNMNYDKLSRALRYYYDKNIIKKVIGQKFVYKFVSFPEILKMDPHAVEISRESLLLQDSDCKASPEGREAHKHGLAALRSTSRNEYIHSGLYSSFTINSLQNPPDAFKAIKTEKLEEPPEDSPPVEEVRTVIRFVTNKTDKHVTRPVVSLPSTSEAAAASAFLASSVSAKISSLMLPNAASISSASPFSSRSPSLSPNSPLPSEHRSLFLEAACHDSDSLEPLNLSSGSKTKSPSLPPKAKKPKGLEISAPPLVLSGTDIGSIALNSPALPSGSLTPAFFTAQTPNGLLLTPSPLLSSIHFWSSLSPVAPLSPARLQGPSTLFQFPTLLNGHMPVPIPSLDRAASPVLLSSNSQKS
# How it was run: as §1
# FEV = target: T7, FEV (Homo sapiens, UniProt Q99581 1-238); settings: protein: recombinant; tags: N-terminal GST; dsDNA, one strand shown
# T7 sequence: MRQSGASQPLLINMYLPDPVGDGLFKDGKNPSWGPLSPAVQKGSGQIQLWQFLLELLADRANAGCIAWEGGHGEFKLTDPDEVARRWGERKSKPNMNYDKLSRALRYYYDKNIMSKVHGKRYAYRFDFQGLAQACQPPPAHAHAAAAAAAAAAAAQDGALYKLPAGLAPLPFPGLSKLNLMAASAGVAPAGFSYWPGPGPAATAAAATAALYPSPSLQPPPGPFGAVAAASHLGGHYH
# How it was run: as §1
# ETV5 = ETV5 (Homo sapiens, UniProt P41161 1-510); settings: protein: recombinant; tags: N-terminal GST; dsDNA, one strand shown
# Chain of ETV5 (P41161 whole entry): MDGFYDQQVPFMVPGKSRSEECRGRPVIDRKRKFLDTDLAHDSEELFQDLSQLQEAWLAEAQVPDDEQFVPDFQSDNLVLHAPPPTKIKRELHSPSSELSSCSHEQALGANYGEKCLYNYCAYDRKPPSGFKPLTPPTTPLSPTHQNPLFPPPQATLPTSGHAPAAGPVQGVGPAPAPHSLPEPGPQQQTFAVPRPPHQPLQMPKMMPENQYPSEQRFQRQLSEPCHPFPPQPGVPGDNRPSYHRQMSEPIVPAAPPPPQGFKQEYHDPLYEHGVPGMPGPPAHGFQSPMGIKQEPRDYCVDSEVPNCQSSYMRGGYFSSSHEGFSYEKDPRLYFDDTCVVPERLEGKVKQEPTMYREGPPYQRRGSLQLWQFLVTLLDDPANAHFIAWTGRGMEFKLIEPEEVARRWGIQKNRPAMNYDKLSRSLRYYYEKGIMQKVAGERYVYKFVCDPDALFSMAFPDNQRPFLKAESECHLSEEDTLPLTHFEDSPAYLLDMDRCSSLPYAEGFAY
# How it was run: as §1
# HSF1 = HSF1 (Homo sapiens, UniProt Q00613 1-529); settings: protein: recombinant; tags: N-terminal GST; chain copies: 3; dsDNA, one strand shown
# Chain of HSF1 (Q00613 whole entry): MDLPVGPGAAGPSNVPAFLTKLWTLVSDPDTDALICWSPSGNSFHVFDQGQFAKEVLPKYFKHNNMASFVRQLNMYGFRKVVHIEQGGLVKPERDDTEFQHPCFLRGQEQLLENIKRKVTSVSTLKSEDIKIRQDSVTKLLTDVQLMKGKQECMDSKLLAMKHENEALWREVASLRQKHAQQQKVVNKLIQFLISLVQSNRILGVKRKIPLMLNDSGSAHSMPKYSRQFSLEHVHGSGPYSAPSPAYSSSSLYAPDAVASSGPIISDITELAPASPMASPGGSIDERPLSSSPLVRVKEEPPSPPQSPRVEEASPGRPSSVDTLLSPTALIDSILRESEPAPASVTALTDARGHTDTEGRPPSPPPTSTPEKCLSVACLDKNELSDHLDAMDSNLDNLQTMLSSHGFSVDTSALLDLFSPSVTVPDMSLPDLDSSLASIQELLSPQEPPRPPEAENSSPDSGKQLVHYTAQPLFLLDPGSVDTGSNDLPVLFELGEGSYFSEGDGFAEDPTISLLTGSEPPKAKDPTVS
# How it was run: as §1
# SPIC = target: T8, SPIC (Homo sapiens, UniProt Q8N5J4 1-248); settings: protein: recombinant; tags: N-terminal GST; dsDNA, one strand shown
# T8 sequence: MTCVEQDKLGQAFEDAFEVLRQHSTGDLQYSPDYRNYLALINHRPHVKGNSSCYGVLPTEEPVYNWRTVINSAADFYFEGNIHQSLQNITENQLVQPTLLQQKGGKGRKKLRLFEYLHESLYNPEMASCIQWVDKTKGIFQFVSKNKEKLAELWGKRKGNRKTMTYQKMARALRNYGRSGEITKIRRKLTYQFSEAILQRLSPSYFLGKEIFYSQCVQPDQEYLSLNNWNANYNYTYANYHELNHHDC
# How it was run: as §1
# ELF4 = ELF4 (Homo sapiens, UniProt Q99607 1-663); settings: protein: recombinant; tags: N-terminal GST; dsDNA, one strand shown
# Chain of ELF4 (Q99607 whole entry): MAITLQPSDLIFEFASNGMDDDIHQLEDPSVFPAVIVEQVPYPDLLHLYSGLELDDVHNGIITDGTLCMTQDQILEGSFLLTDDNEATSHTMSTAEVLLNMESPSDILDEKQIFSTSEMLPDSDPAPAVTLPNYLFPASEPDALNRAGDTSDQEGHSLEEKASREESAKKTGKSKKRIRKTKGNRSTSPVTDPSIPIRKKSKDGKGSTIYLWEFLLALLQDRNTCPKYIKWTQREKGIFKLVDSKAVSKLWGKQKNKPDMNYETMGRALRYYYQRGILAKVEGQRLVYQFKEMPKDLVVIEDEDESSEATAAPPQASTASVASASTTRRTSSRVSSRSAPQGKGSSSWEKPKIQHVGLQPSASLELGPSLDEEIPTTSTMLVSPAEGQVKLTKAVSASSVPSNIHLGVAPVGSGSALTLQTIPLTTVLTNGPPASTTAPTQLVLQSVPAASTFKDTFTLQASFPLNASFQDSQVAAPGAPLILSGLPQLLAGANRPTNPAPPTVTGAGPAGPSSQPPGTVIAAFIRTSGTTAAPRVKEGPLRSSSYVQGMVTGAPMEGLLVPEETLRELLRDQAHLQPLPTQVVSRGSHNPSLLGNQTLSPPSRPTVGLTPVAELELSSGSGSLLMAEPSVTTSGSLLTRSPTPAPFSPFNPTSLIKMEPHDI
# How it was run: as §1
# ELK4 = target: T9, ELK4 (Homo sapiens, UniProt P28324-2 1-405); settings: protein: recombinant; tags: N-terminal GST; dsDNA, one strand shown
# T9 sequence: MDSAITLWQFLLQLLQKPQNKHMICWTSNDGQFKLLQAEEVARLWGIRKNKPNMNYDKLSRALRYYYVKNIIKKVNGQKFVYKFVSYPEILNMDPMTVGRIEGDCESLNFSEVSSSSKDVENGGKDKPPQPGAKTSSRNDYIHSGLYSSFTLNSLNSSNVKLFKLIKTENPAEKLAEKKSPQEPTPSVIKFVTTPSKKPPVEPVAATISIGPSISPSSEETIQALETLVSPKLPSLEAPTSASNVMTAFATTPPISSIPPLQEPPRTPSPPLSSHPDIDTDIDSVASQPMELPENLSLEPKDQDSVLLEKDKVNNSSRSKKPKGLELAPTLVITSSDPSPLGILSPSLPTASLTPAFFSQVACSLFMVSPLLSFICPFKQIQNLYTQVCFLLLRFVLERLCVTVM
# How it was run: as §1
# ETV2 = target: T10, ETV2 (Homo sapiens, UniProt O00321 1-342); settings: protein: recombinant; tags: N-terminal GST; dsDNA, one strand shown
# T10 sequence: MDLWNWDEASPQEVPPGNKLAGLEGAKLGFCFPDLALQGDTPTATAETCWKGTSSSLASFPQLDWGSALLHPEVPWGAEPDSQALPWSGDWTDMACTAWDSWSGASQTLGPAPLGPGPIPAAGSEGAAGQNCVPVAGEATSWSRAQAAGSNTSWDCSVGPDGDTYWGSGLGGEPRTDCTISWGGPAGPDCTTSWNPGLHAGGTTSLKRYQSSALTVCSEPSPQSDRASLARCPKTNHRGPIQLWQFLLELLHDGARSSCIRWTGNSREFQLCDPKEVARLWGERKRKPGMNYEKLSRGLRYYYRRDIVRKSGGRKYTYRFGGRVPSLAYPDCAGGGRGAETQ
# How it was run: as §1
# ELF3 = target: T11, ELF3 (Homo sapiens, UniProt P78545 1-371); settings: protein: recombinant; tags: N-terminal GST; dsDNA, one strand shown
# T11 sequence: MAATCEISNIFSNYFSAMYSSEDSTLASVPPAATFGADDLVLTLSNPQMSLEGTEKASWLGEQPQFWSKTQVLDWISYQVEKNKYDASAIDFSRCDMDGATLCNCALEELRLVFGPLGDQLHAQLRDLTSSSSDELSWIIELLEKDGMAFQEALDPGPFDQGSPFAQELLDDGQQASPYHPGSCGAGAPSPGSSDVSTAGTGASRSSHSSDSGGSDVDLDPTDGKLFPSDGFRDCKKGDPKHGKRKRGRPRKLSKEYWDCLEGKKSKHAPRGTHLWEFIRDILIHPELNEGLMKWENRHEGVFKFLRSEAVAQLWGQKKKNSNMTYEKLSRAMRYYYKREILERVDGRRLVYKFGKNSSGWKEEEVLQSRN
# How it was run: as §1
# CRX = CRX (Homo sapiens, UniProt O43186 1-299); settings: protein: recombinant; tags: N-terminal GST; dsDNA, one strand shown
# Chain of CRX (O43186 whole entry): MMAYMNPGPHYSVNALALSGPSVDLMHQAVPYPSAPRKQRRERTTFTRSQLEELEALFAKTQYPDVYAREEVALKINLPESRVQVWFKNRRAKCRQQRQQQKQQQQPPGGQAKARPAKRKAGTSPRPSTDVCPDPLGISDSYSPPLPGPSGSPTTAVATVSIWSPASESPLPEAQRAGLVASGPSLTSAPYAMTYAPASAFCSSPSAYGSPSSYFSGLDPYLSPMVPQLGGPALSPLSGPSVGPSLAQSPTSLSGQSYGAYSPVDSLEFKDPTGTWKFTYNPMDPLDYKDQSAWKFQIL
# How it was run: as §1
sequence,measurement,setting,value
CGATAT,binding signal,FLI1,"1.14 fold enrichment (6-mer frequency, TF over GST control)"
same,binding signal,ELK1,"1.03 fold enrichment (6-mer frequency, TF over GST control)"
same,binding signal,GABPA,"1.08 fold enrichment (6-mer frequency, TF over GST control)"
same,binding signal,ERG,"1.03 fold enrichment (6-mer frequency, TF over GST control)"
same,binding signal,ELF1,"1.12 fold enrichment (6-mer frequency, TF over GST control)"
same,binding signal,EHF,"1.1 fold enrichment (6-mer frequency, TF over GST control)"
same,binding signal,SPI1,"1.03 fold enrichment (6-mer frequency, TF over GST control)"
same,binding signal,SPIB,"1.02 fold enrichment (6-mer frequency, TF over GST control)"
same,binding signal,ELK3,"1.06 fold enrichment (6-mer frequency, TF over GST control)"
same,binding signal,FEV,"1.07 fold enrichment (6-mer frequency, TF over GST control)"
same,binding signal,ETV5,"1.05 fold enrichment (6-mer frequency, TF over GST control)"
same,binding signal,HSF1,"1.06 fold enrichment (6-mer frequency, TF over GST control)"
same,binding signal,SPIC,"1.11 fold enrichment (6-mer frequency, TF over GST control)"
same,binding signal,ELF4,"1.11 fold enrichment (6-mer frequency, TF over GST control)"
same,binding signal,ELK4,"1.19 fold enrichment (6-mer frequency, TF over GST control)"
same,binding signal,ETV2,"1.19 fold enrichment (6-mer frequency, TF over GST control)"
same,binding signal,ELF3,"1.14 fold enrichment (6-mer frequency, TF over GST control)"
same,binding signal,CRX,"1.03 fold enrichment (6-mer frequency, TF over GST control)"
